# In PubChem BioAssay AID540356 (Broad Institute, 2011):
# Hit rate of the full screen: of about 2,500 compounds, about 360 (14%) were called active.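 The calls were made as follows: active = signal-lowering compounds whose fitted half-maximal concentration AC50 is no higher than ten times their top tested concentration; inconclusive = flat curve with 30 to 70% inhibition, or poor fit; inactive = flat within 30%, signal increase, or AC50 above limit.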 Only a sample is shown.
# Test: HRP/luminol detection interference without ALR, dose response, artefact control for ALR inhibitor project, biochemical, luminescence, no ALR or DTT, cherry-pick (AID 540356)
# Settings: HRP/H2O2 luminol luminescence counterscreen; series mostly up to 10 µM
row,Structure (SMILES),AC50
1,C=CCN1C(=O)NC(=O)/C(=C\c2ccc(-c3ccccc3[N+](=O)[O-])o2)C1=O,inactive
2,Cn1c(O)c(/C=N/Nc2ccccc2)c(=O)n(C)c1=O,1.32 µM (active)
3,O=C(O)C12C3CCCC1C32c1ccccc1 (stereo not given),inactive
4,Cc1ccc(/C=C2\C(=O)NC(=O)N(Cc3ccccc3Cl)C2=O)o1,inactive
5,CCNc1ccc(P(=S)(N(C)C)N(C)C)cc1,inactive
6,CC(=O)Nc1ccccc1OP1(=O)COc2ccccc2OC1,inactive
7,CC1=NN(c2ccccc2)C(=O)C1/C=C1/C(=O)NC(=O)N(c2cc(C)cc(C)c2)C1=O (stereo not given),inactive
8,CCCN1CCc2cccc3c2[C@H]1Cc1ccc(O)c(O)c1-3,9.91 µM (active)
9,CN=C(SCc1ccccc1)c1c(O)n(C)c(=O)n(C)c1=O,inactive
10,Cc1ccc(/C=C2\C(=O)NC(=O)N(CCc3ccc(F)cc3)C2=O)s1,inactive
11,CNCCc1ccc(O)c(O)c1,inactive
12,N/C(=N\[N+](=O)[O-])N/N=C/c1ccc(O)cc1,inactive
13,CCc1ccc(N2C(=O)NC(=O)/C(=C\C=C\c3ccco3)C2=O)cc1,inactive
14,NCCc1ccc(O)c(O)c1,6.13 µM (active)
15,C/C(CCc1c[nH]c2ccccc12)=N\O,inactive
